Consider 27 molecules from PubChem BioAssay AID2314 (National Center for Advancing Translational Sciences (NCATS), 2010).

About 37,000 (12%) of roughly 300,000 compounds were called active. This is one part of a sample in which actives are shown more often than they occur. Unmarked numbers belong to inactive results. Cut-off read from the data, not from the text of the source: active = max response mostly above about 13% (no sharp cut-off); inactive = mostly below about 14%.

The nature of the test: Cycloheximide Counterscreen for Small Molecule Inhibitors of Shiga Toxin. Note: read at 38.3 µM for the half of the compounds with a filed dose; 0% is about no effect. To be noted: cell reporter, cycloheximide protein synthesis inhibition counterscreen; stronger effect = higher value.
As for `CCOc1ccccc1-c1nc(CN2CCC(C(=O)N3CCOCC3)CC2)c(C)o1`, the max response was 5.66%.

On to `O=C(Cn1cnc2ccccc21)Nc1ccccc1-c1ccccc1`, for which the max response was -3.38%.

For the molecule `Cc1nnc2sc(-c3ccco3)nn12`, the max response is -2.36%.

Consider `CC(/C=N/NC(=O)c1cc(-c2ccc3ccccc3c2)n[nH]1)=C\c1ccco1`, for which the max response is 22.2% (active).

Regarding `CCOCc1nnc(NC(=O)CSc2ccc(C)cc2)s1`, the max response is -1.61%.

Turning to `O=S(=O)(c1ccccc1)c1nc(-c2ccccc2)oc1NCCCN1CCOCC1`, the max response is -2.06%.

Take `COc1ccc2nc(C)cc(Nc3cccc(C(=O)O)c3)c2c1`: the max response is -4.02%.

Take `CC(Sc1nc(-c2ccccc2)cc(C(F)(F)F)n1)C(=O)Nc1ccc2c(c1)OCO2` (configuration not stated): the max response was -1.84%.

Turning to `Cc1ccc(NC(=O)c2cccnc2C(=O)Nc2ccc(C)cc2)cc1`, the max response was -2.58%.

On to `O=C(Nc1cccc2ccccc12)N1CCC2(CC1)OCCO2`, for which the max response was 22.3% (active).

Consider `CC1(C)Cc2ccccc2-c2[nH]c(=S)[nH]c(=O)c21`, for which the max response was -1.88%.

Take `Cc1ccc(-n2c(O)c(C=Nc3ccc(S(=O)(=O)Nc4ncccn4)cc3)c3ccccc3c2=O)cc1C`: the max response is 9.64%.

For the molecule `Cc1nn(-c2ccccn2)c2c1C(c1ccncc1)C1=C(CC(C)(C)CC1=O)N2` (configuration not stated), the max response was -5.72%.

In the case of `COc1ccc(C(CNC(=O)c2cccnc2SC)N2CCOCC2)cc1` (configuration not stated), the max response was -3.3%.

In the case of `CCCOC(=O)c1[nH]c2c(c1C)C(=O)CC(c1cc(OC)c(OC)c(OC)c1)C2` (configuration not stated), the max response is 3.17%.

Regarding `COc1ccc(N2CCN(C(=O)c3ccc(N4CCCCS4(=O)=O)cc3)CC2)cc1`, the max response is -2.57%.

In the case of `CC(=O)OC(C(=O)NCCc1ccccc1)c1cccnc1` (configuration not stated), the max response was -0.715%.

On to `CC(=O)Nc1ccc(NC(=O)CC2CCCC2)cc1`, for which the max response was 20.7% (active).

In the case of `COc1cccc(CNC(=O)C2CCCN(S(=O)(=O)N3CC(C)CC(C)C3)C2)c1` (configuration not stated), the max response was 3.03%.

Regarding `Cc1cccc(NC(=O)c2ccc3c(=O)n(CC4CCCO4)c(=S)[nH]c3c2)c1` (configuration not stated), the max response is 10.1%.

As for `CCOC(=O)C1(Cc2cccc(OC)c2)CCN(Cc2csc(C(C)=O)c2)CC1`, the max response is -2.31%.

As to `C=CCN1CN(S(=O)(=O)c2ccc(OC)cc2)c2nc3ccccc3nc21`, the max response was 15.9%.

Turning to `CCN(CC)S(=O)(=O)c1cc(C(=O)Nc2ccccn2)ccc1C`, the max response is 45.1% (active).

As to `CCOc1ccc(C(=O)Nc2ccc(S(=O)(=O)NCC3CCCO3)cc2)cc1OCC` (configuration not stated), the max response was -3.06%.

As for `O=C(NNC(=O)c1cccnc1)Nc1ccccc1`, the max response was 4.83%.

With `CCOc1ccc(NC(=O)Nc2ccc(N(C)C(C)=O)cc2)cc1`, the max response is -1.58%.

For the molecule `COc1ccc(/C=C/c2noc(-c3ccccc3OC(C)=O)n2)cc1`, the max response was 19% (active).
